Hit rate of the full screen: of about 310,000 compounds, about 14,000 (4.5%) showed an effect of 50% or more. Effects have a minus sign here. For the sample, strong results were picked, then their nearest neighbours and some compounds at random.
target: human ether-à-go-go-related gene (hERG) potassium channel (human, UniProt Q12809); experiment: primary screen, population patch clamp on CHO cells stably expressing hERG; higher = less effect of the substance
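Further: peak tail current of the secondary pulse compared with the same well before compound.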

Chain of human ether-à-go-go-related gene (hERG) potassium channel (Q12809 whole entry, looked up): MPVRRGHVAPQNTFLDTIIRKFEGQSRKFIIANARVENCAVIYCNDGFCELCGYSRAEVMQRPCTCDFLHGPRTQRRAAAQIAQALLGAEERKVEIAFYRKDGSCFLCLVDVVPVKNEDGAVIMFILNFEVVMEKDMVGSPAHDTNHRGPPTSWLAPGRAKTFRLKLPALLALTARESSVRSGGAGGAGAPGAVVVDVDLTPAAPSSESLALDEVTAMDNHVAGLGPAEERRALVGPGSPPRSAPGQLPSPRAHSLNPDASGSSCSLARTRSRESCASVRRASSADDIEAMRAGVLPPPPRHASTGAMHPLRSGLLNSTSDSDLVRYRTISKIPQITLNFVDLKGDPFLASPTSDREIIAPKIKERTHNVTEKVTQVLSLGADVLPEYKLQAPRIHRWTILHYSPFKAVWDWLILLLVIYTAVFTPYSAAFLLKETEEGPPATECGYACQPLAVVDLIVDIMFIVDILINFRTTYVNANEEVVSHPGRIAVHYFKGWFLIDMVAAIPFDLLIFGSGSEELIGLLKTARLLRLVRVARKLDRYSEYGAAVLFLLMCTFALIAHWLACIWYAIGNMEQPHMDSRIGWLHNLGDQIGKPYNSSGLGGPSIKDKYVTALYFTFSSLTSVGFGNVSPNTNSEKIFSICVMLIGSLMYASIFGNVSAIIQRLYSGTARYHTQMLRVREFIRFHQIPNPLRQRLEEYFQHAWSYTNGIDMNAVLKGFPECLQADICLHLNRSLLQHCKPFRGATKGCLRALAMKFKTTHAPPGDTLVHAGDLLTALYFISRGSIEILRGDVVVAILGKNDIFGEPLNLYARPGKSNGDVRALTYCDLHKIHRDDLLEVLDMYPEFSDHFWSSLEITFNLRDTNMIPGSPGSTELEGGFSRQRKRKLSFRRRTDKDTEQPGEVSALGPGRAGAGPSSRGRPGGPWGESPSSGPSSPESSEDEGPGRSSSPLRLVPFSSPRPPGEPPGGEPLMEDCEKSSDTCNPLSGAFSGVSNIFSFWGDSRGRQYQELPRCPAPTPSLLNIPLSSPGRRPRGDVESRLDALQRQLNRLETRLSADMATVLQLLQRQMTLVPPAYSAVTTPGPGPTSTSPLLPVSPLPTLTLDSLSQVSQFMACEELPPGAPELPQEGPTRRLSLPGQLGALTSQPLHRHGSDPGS

SMILES | hERG current change (%, negative = inhibition) at 10uM [%]
CC(C)(O)C#Cc1ccc(CN2CCN(Cc3ccccc3)C(CCO)C2)s1 (stereo not drawn) | 4.64
O=[N+]([O-])c1ccc(NC(=S)N2CCN(c3ccc(F)cc3)CC2)cc1 | 3.73
CC1CCN(C(=O)C(C)OC(=O)CSc2ccc([N+](=O)[O-])cc2)CC1 (stereo not drawn) | -50.1
COc1cc(OC)cc(C(=O)NNC(=S)Nc2ccccc2OC)c1 | 10.8
Cc1cc(-c2ccccc2C(=O)O)on1 | 17.6
COc1ccc(N=C2NC(=O)CS2)c([N+](=O)[O-])c1 | 11.4
O=C(NCC1CCN(Cc2cccc(Cl)c2)CC1)Nc1ccc(Cl)cc1 | -76.2
Cc1nc2ccccc2c(=O)n1-c1ccc(NS(=O)(=O)c2cc(F)ccc2F)cc1 | -11.7
Cc1ccccc1-n1nnnc1SCc1cc(=O)n2ccsc2n1 | -25.6
COc1cccc2cc(C(=O)NCCc3ccccc3)oc12 | -20.1
CN(CC(=O)Nc1ccc(Cl)c(C(F)(F)F)c1)C(=O)CCN1C(=O)C2CC=CCC2C1=O (stereo not drawn) | -37.2
Cc1cccc(-n2[nH]c3c4c(ccc3c2=O)C(=O)c2ccccc2C4=O)c1 | 4.95
CCN(CC(=O)Nc1c(F)cccc1F)C(=O)COc1ccc2c(c1)CCC2 | -2.81
CCC1(C)Cc2nc3[nH]c(=S)n(-c4ccccc4)c(=O)c3cc2CO1 (stereo not drawn) | 17.6
Nc1nc(NCc2ccco2)nc(N2CCN(Cc3ccccc3)CC2)c1[N+](=O)[O-] | -41.9
Oc1ccccc1CNc1nccs1 | 21.3
O=[N+]([O-])c1ccc(O)c(-c2nn[nH]n2)c1 | 1.52
COc1cc(OC)c(NC(=O)CCCn2c(=O)oc3ccccc32)cc1Cl | 9.61
O=C(NCCc1ccc(F)cc1)C(=O)NCC1CCCN1S(=O)(=O)c1cccs1 (stereo not drawn) | -57.6
COC(=O)c1ccccc1S(=O)(=O)N1CCC(C(=O)OCc2cccc(OC)c2OC)CC1 | -13.5
COc1ccccc1NCc1ccc([N+](=O)[O-])s1 | -47.7
COc1ccc(CCc2nnc(CCC(=O)N(C)Cc3ccnc4ccccc34)o2)cc1 | -37.7
CCCCn1c(CN2CCN(C(=O)c3ccco3)CC2)nc2c1c(=O)n(C)c(=O)n2C | -34.1
Clc1ccc(N2CCN(Cc3ccc(Br)o3)CC2)cc1 | 7.93
O=C(COc1ccc(Cl)cc1)N1CCN(c2ncccn2)CC1 | -9.42
CCCCCn1c(CN2CCN(C(=O)c3ccco3)CC2)nc2c1c(=O)n(C)c(=O)n2C | -60.5

SMILES | hERG current change (%, negative = inhibition) at 10uM [%]
CCOc1cc(/C=N/Nc2nc(N3CCCC3)nc(N3CCCC3)n2)ccc1O | -61.4
Cc1ccc(OCC(=O)N(Cc2ccco2)C2CCS(=O)(=O)C2)cc1 (stereo not drawn) | -13
COc1ccc(CNC(=O)CN(Cc2ccc(OC)cc2)C(=O)CCC(=O)Nc2ccccn2)cc1 | -64.4
COc1cc(OC)c(OC)cc1CNC(=O)c1ccc(S(=O)(=O)N2CC(C)OC(C)C2)cc1 (stereo not drawn) | -11
O=C(NCc1ccccc1)C1CC(=O)N(C2CCCCC2)C1 (stereo not drawn) | 17.8
Cc1ccc(S(=O)(=O)N(CC2CO2)c2ccccc2[N+](=O)[O-])cc1 (stereo not drawn) | 13.1
Cc1c(CC(=O)N2CCN(C(=O)C3COc4ccccc4O3)CC2)c(=O)oc2cc(O)ccc12 (stereo not drawn) | -44.7
CCN(CC)C(=O)Cn1cc(S(=O)(=O)CC(=O)Nc2ccc(C(N)=O)cc2)c2ccccc21 | 18.2
O=C(Nc1ccnn1C1CCN(C(=O)c2ccc(Cl)cc2)CC1)C1CC1 | -24.2
Cc1ccc(Cn2c(SCc3cccnc3)nc3c2c(=O)n(C)c(=O)n3C)cc1 | -0.713
O=C(CCNC(=O)c1ccccc1)OCN1C(=O)c2ccccc2C1=O | -5.38
Br.N=c1n(CC(=O)c2cccc([N+](=O)[O-])c2)c2ccccc2n1Cc1ccccc1 | -17.9
COc1ccc(-n2cc(CNCCCn3ccnc3)c(-c3cccc(F)c3)n2)cc1 | -75.2
O=C(CCS(=O)(=O)c1ccc2c(c1)NC(=O)CS2)NCCc1ccccc1 | 8.31
Cc1cccc(C(=O)Oc2ccccc2/C=N/NC(=O)c2ccc(NC(=O)C(C)(C)C)cc2)c1 | -4.88
CCCOC(=O)CSc1nc(N2CCOCC2)c2c(c1C#N)CC(C)(C)OC2 | -40.5
COCCn1c(SCC(=O)N2CCC(C)CC2)nc2ccccc2c1=O | -62.8
C=CCn1c(COc2cccc3ccc(C)nc23)nnc1SCC(=O)OC | -0.175
O=S(=O)(c1ccc2c(c1)OCCO2)N1CCC(c2nc3ccccc3[nH]2)CC1 | 3.43
CCOC(=O)C1(Cc2cccc(OC)c2)CCN(C/C=C/c2ccccc2)CC1 | -75.9
Cc1ccc(C[n+]2c(-c3ccc(C)cc3)cc(-c3ccc(C)cc3)cc2-c2ccc(C)cc2)cc1.[O-][Cl+3]([O-])([O-])[O-] | -75.6
O=c1c(NCCc2ccc(Cl)cc2)c(-c2ccccc2)c1=O | 5.81
COc1ccccc1CNC(=O)CN(C)CC(=O)Nc1cccc(F)c1 | 4.16
Clc1ccc(N=C2SCC3CCCCN23)cc1 (stereo not drawn) | -18.3
COc1ccc(CNCc2c(O)c(Cl)cc3c(C)c(C)c(=O)oc23)c(OC)c1.Cl | -3.6
O=C(Nc1nc2ccccc2n1CCN1CCCC1)C1CCCCC1 | -58.6

SMILES | hERG current change (%, negative = inhibition) at 10uM [%]
O=C(O)/C=C\C(=O)O.c1ccc2c(c1)CC1CNCc3cccc(c31)S2 (stereo not drawn) | -49.5
O=C(NNc1ccc([N+](=O)[O-])cc1)C12CC3CC(CC(C3)C1)C2 | 19.5
O=C1[C@@H]2Cc3c([nH]c4ccccc34)C(c3ccc([N+](=O)[O-])cc3)N2C(=O)CN1C1CC1 (stereo partly drawn) | -25.2
Cc1ccc(-c2nnc(N3CCCCC3)c3ccccc23)cc1S(=O)(=O)NCC1CCCO1 (stereo not drawn) | -16
c1ccc(-c2cnc(CSc3ncnc4sccc34)o2)cc1 | 7.1
CCOC(=O)C1CCN(S(=O)(=O)c2cc3c(cc2C)NC(=O)CO3)CC1 | -54.9
COc1cc(/C=C(/NC(=O)c2ccccc2)C(=O)N2CCN(C)CC2)c([N+](=O)[O-])cc1OC | 9.52
CNc1ccc(C2(O)C(=O)c3ccccc3C2=O)cc1 | -66.1
COc1ccc(/C=N/NC(=O)c2ccn[nH]2)cc1CN1CCOCC1 | -14.8
O=C(CSc1nnc2n(C3CCCC3)c(=O)c3ccccc3n12)N1CCCCCC1 | -51.1
CC1CCN(c2nc3c(c(=O)[nH]c(=O)n3C)n2Cc2ccccc2)CC1 | 7.99
CCOc1ccc(NC(=O)Nc2ccc3c(c2)nc(C)n3C)cc1 | 1.49
CCCCCC(O)CCC(=O)NNC1=CC(=O)CC(C)(C)C1 (stereo not drawn) | 13.9
O=C1Nc2ncccc2OC1CCCl (stereo not drawn) | 6.83
Cc1c(C#N)c2ncnc(N)c2n1-c1ccccc1 | 5.64
Cc1ccc(CCN2CC(C(=O)NCCCN3CCN(C)CC3)CC2=O)cc1 (stereo not drawn) | -8.81
Cc1ccc(CN(C)C(=O)c2ccc3c(c2)NC(=O)CS3)o1 | -17.2
CN1CCN(c2ccc(S(=O)(=O)N3CCCCC3)cc2NC(=O)CCc2ccccc2)CC1 | -53.3
CSc1ccc(CN2CCCC(CO)(Cc3ccccc3)C2)cc1 (stereo not drawn) | -60.7
COc1ccc(C(=O)Nn2cnnc2)cc1OC | 14.6
Cc1cc(Cl)ccc1OCCCC(=O)NN | 13.8
COc1ccccc1CNC(=O)C1CCN(c2ncnc3c2nc2n3CCCCC2)CC1 | 6.69
CCCCCCSc1ccc([C@@H]2[C@H]3C(=O)N(C)C(=O)[C@H]3[C@]3(C(=O)OC)CCCCN23)cc1.O=C(O)C(F)(F)F | -10.9
CCOc1ccccc1N(CC(=O)NC1CCCCC1)S(=O)(=O)c1ccc(C)cc1 | -7.2
COc1ccc(C2N=C(Nc3ccc(C)cc3)Nc3nc(C)cc(=O)n32)cc1 (stereo not drawn) | 1.81
Cc1cc(N2C(=O)CC(N3CCN(c4ccc(C(=O)c5cccs5)cc4)CC3)C2=O)no1 (stereo not drawn) | -37.3
